# Experimental data reported in article PMC11062922 (Nature Chemical Biology, 2023).
# Like-named read-outs stand apart in the source and are kept apart here.
# Columns and labels:
# Set-up in all cases: species or system human, MV4-11 + K-562 + COLO205 + SK-N-BE2 + OVCAR-8
# FN3KRP = settings: read-out: apparent Kd, compound concentrations: 100 nM and 1000 nM (sheet 'Samples'), n = 1
# MAPK10 = settings: read-out: apparent Kd, n = 1
# MAPK11 = settings: read-out: apparent Kd; compound concentrations: 100 nM and 1000 nM (sheet 'Samples'), CATDS: 0.104421690058707; n = 1
# MAPK14 = settings: read-out: apparent Kd; compound concentrations: 100 nM and 1000 nM (sheet 'Samples'), CATDS: 0.43214609476913801; n = 1
# MAPK9 = settings: read-out: apparent Kd, n = 1
# MAPKAPK2 = settings: read-out: apparent Kd; compound concentrations: 100 nM and 1000 nM (sheet 'Samples'), CATDS: 0.49442009217898503; n = 1
# PIP4K2C = settings: read-out: apparent Kd; compound concentrations: 100 nM and 1000 nM (sheet 'Samples'), CATDS: 0.103791319343203; n = 1
# FLT3 = settings: read-out: apparent Kd, n = 1
# FRK = settings: read-out: apparent Kd; compound concentrations: 100 nM and 1000 nM (sheet 'Samples'), CATDS: 0.28944129909261102; n = 1
# HCK = settings: read-out: apparent Kd; compound concentrations: 100 nM and 1000 nM (sheet 'Samples'), CATDS: 0.241643180155243; n = 1
# LCK = settings: read-out: apparent Kd, compound concentrations: 100 nM and 1000 nM (sheet 'Samples'), n = 1
# MAP2K5 = settings: read-out: apparent Kd; compound concentrations: 100 nM and 1000 nM (sheet 'Samples'), CATDS: 0.19651058590933199; n = 1
# GAK = settings: read-out: apparent Kd; compound concentrations: 100 nM and 1000 nM (sheet 'Samples'), CATDS: 0.18485172893482499; n = 1
# NUAK1 = settings: read-out: apparent Kd; compound concentrations: 100 nM and 1000 nM (sheet 'Samples'), CATDS: 0.245714515933597; n = 1
# PLK4 = settings: read-out: apparent Kd; compound concentrations: 100 nM and 1000 nM (sheet 'Samples'), CATDS: 0.36168703025704801; n = 1
# PTK2 = settings: read-out: apparent Kd; compound concentrations: 100 nM and 1000 nM (sheet 'Samples'), CATDS: 0.26626379457403998; n = 1
# ILK = settings: read-out: apparent Kd; compound concentrations: 100 nM and 1000 nM (sheet 'Samples'), CATDS: 0.155345852963269; n = 1
# MAP2K1 = settings: read-out: apparent Kd; compound concentrations: 100 nM and 1000 nM (sheet 'Samples'), CATDS: 0.15695729249265; n = 1
# MYLK3 = settings: read-out: apparent Kd, n = 1
# TNIK = settings: read-out: apparent Kd, n = 1
# GRK6 = settings: read-out: apparent Kd, n = 1
# FLT4 = settings: read-out: apparent Kd; compound concentrations: 100 nM and 1000 nM (sheet 'Samples'), CATDS: 0.285311181024344; n = 1
# MAP4K1 = settings: read-out: apparent Kd; compound concentrations: 100 nM and 1000 nM (sheet 'Samples'), CATDS: 0.115744032998791; n = 1
# MAP4K2 = settings: read-out: apparent Kd; compound concentrations: 100 nM and 1000 nM (sheet 'Samples'), CATDS: 7.8376321207257696E-2; n = 1
# MAP4K3 = settings: read-out: apparent Kd; compound concentrations: 100 nM and 1000 nM (sheet 'Samples'), CATDS: 7.2653483868183794E-2; n = 1
# MAP4K5 = settings: read-out: apparent Kd; compound concentrations: 100 nM and 1000 nM (sheet 'Samples'), CATDS: 9.0249941941856496E-2; n = 1
# RET = settings: read-out: apparent Kd; compound concentrations: 100 nM and 1000 nM (sheet 'Samples'), CATDS: 0.14686027995557299; n = 1
# TNK1 = settings: read-out: apparent Kd; compound concentrations: 100 nM and 1000 nM (sheet 'Samples'), CATDS: 9.7568423036534901E-2; n = 1
# JAK2 = settings: read-out: apparent Kd, n = 1
# NLK = settings: read-out: apparent Kd; compound concentrations:100 nM and 1000 nM (sheet 'Samples'); n = 1
# FER = settings: read-out: apparent Kd; compound concentrations: 100 nM and 1000 nM (sheet 'Samples'), CATDS: 0.23966612691904199; n = 1
# IGF1R = settings: read-out: apparent Kd; compound concentrations: 100 nM and 1000 nM (sheet 'Samples'), CATDS: 0.234502945323845; n = 1
# INSR = settings: read-out: apparent Kd; compound concentrations: 100 nM and 1000 nM (sheet 'Samples'), CATDS: 0.33480579514984299; n = 1
# PDGFRB = settings: read-out: apparent Kd, compound concentrations: 100 nM and 1000 nM (sheet 'Samples'), n = 1
# [1] = compound concentrations: 100 nM and 1000 nM (sheet 'Samples'), CATDS: 1
# [2] = compound concentrations:100 nM and 1000 nM (sheet 'Samples')
structure (smiles),measurement,setting,value
Cl.Cn1c(=O)c(Oc2ccc(F)cc2F)cc2cnc(NC(C)(C)CO)nc21 [RO3305411-001],potency estimated from few doses,FN3KRP; CATDS: 0.10743943329960801,1390 nM
same,potency estimated from few doses,"MAPK10; compound concentrations: 100 nM and 1000 nM (sheet 'Samples'), CATDS: 0.114459990523153",1100 nM
same,potency estimated from few doses,MAPK11,1550 nM
same,potency estimated from few doses,MAPK14,21.6 nM
same,potency estimated from few doses,"MAPK9; compound concentrations: 100 nM and 1000 nM (sheet 'Samples'), CATDS: 0.13499142741698",640 nM
same,potency estimated from few doses,MAPKAPK2,16.8 nM
same,potency estimated from few doses,PIP4K2C,1590 nM
Cl.NS(=O)(=O)c1cccc(Nc2cc(-c3ccc(F)cc3)n[nH]2)c1 [GW824645A_PKIS2],potency estimated from few doses,FLT3; [1],342 nM
COc1cc2nccc(Nc3ccc(NC(=O)c4ccc(C)cc4)c(O)c3)c2cc1OC.Cl [GW440132A],potency estimated from few doses,FRK,691 nM
same,potency estimated from few doses,HCK,986 nM
same,potency estimated from few doses,LCK; CATDS: 0.30139088079166299,643 nM
same,potency estimated from few doses,MAP2K5,1640 nM
CCC(=O)Nc1cccc(Oc2nc(Nc3ccc(N4CCN(C)CC4)cc3OC)ncc2Cl)c1 [WZ4003],potency estimated from few doses,GAK,1600 nM
same,potency estimated from few doses,NUAK1,760 nM
same,potency estimated from few doses,PLK4,371 nM
same,potency estimated from few doses,PTK2,643 nM
Cn1nc(-c2ccc(NC(=O)Nc3ccc4ccccc4c3)c(F)c2)c2cnc(NCCN3CCOCC3)nc21.O=C(O)C(F)(F)F [SB-750250-M],potency estimated from few doses,FN3KRP; CATDS: 1,1800 nM
COc1cc[nH]c1/C=C1\C(=O)Nc2ccccc21 [RO0272159-000],potency estimated from few doses,"FLT3; compound concentrations: 100 nM and 1000 nM (sheet 'Samples'), CATDS: 0.77308167829792795",55.1 nM
same,potency estimated from few doses,ILK,1910 nM
same,potency estimated from few doses,MAP2K1,1850 nM
same,potency estimated from few doses,"MYLK3; compound concentrations: 100 nM and 1000 nM (sheet 'Samples'), CATDS: 0.17793919150823601",1280 nM
same,potency estimated from few doses,"TNIK; compound concentrations: 100 nM and 1000 nM (sheet 'Samples'), CATDS: 0.18945964172461099",1080 nM
c1ccc(-c2cnc3nccnn23)cc1 [AH20685XX],potency estimated from few doses,GRK6; [1],2060 nM
Nc1ncnc2c1ncn2-c1ccc(Cl)cc1 [AH2635],potency estimated from few doses,FLT3; [1],1610 nM
CN(c1ccc(NC(=O)Nc2ccc(OC(F)(F)F)cc2)cc1)c1ccnc(Nc2cccc(S(N)(=O)=O)c2)n1 [GW806742X],potency estimated from few doses,"FLT3; compound concentrations: 100 nM and 1000 nM (sheet 'Samples'), CATDS: 0.14801329572366401",336 nM
same,potency estimated from few doses,FLT4,122 nM
same,potency estimated from few doses,LCK; CATDS: 8.5117028494468894E-2,1110 nM
same,potency estimated from few doses,MAP4K1,536 nM
same,potency estimated from few doses,MAP4K2,1420 nM
same,potency estimated from few doses,MAP4K3,1830 nM
same,potency estimated from few doses,MAP4K5,951 nM
same,potency estimated from few doses,RET,340 nM
same,potency estimated from few doses,"TNIK; compound concentrations: 100 nM and 1000 nM (sheet 'Samples'), CATDS: 6.8078386206779196E-2",2360 nM
same,potency estimated from few doses,TNK1,783 nM
Cn1c(=O)c(Oc2ccc(F)cc2F)cc2cnc(NC3CCOCC3)nc21 [RO3304806-000],potency estimated from few doses,GRK6; [2],1350 nM
same,potency estimated from few doses,JAK2; [2],603 nM
same,potency estimated from few doses,MAPK10; [2],1000 nM
same,potency estimated from few doses,MAPK9; [2],1780 nM
same,potency estimated from few doses,NLK,1620 nM
O=C1Nc2ccccc2/C1=C/Nc1ccc2[nH]c(=O)[nH]c2c1 [GW284408X],potency estimated from few doses,"FLT3; compound concentrations: 100 nM and 1000 nM (sheet 'Samples'), CATDS: 0.54453262493036503",348 nM
same,potency estimated from few doses,"MYLK3; compound concentrations: 100 nM and 1000 nM (sheet 'Samples'), CATDS: 0.46220060091739101",485 nM
C/C(Nc1ccc(S(N)(=O)=O)cc1)=C1/C(=O)Nc2ccccc21 [GW335962X],potency estimated from few doses,FLT3; [2],524 nM
same,potency estimated from few doses,MYLK3; [2],629 nM
same,potency estimated from few doses,TNIK; [2],2260 nM
COc1cc2c(cc1Nc1nc(N3CCc4ccccc43)c3cc[nH]c3n1)N(C(=O)CN(C)C)CC2 [GSK2186269A],potency estimated from few doses,FER,915 nM
same,potency estimated from few doses,IGF1R,959 nM
same,potency estimated from few doses,INSR,493 nM
same,potency estimated from few doses,"JAK2; compound concentrations: 100 nM and 1000 nM (sheet 'Samples'), CATDS: 0.21851313363519401",1130 nM
COc1ccc(Nc2ncc(-c3ccccc3)o2)cc1OC.Cl [GW575533A],potency estimated from few doses,"FLT3; compound concentrations: 100 nM and 1000 nM (sheet 'Samples'), CATDS: 0.92036474930911705",4.09 nM
same,potency estimated from few doses,PDGFRB; CATDS: 0.343232825956933,90.5 nM
COc1ccccc1Nc1ncc(-c2ccccc2)o1.Cl [GW577921A],potency estimated from few doses,"FLT3; compound concentrations: 100 nM and 1000 nM (sheet 'Samples'), CATDS: 0.90882717599339502",14.3 nM
same,potency estimated from few doses,"JAK2; compound concentrations: 100 nM and 1000 nM (sheet 'Samples'), CATDS: 0.29115403437322901",370 nM
same,potency estimated from few doses,PDGFRB; CATDS: 0.22396051882089299,1080 nM
